Experimental data reported in paper PMC5540273 (PLoS ONE, 2017).

test system: TAOK1; details: concentration: 1 μM, replicates: in singlicate; n = 1
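Further: KINOMEscan kinase panel screen.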

Row | SMILES | %Inh
1 | Cl.c1ccc(-c2n[nH]cc2-c2ccnc(-c3ccc(CN4CCOCC4)cc3)c2)nc1 [GW776245] | 0%
2 | Cc1nnc(-c2ccc3occ(-c4ccc(S(C)=O)cc4)c3c2)[nH]1 (centres unmarked) | 0%
3 | Cn1ccc2ncnc(Oc3ccc(Nc4nc5ccccc5[nH]4)cc3)c21 | 0%
4 | COc1cc2ncn(-c3cc(OCC4CCCO4)c(C(N)=O)s3)c2cc1OC (centres unmarked) [GSK204607] | 0%
5 | Cc1cccc(-c2nc(-c3ccc(S(C)(=O)=O)cc3)sc2-c2ccnc(NCCc3ccccc3)c2)c1 | 0%
6 | COC(=O)c1c(-c2ccccc2)c2cc(C(=O)O)ccc2c(=O)n1Cc1ccccc1 | 14%
7 | Cl.Oc1ccc(-c2nc(-c3ccccc3)[nH]c2-c2ccncc2)cc1 [SB-428218] | 0%
8 | CC(=O)Nc1nc2cnc(Nc3cc(NC(=O)c4cccc(CCC#N)c4)ccc3C)nc2s1 | 0%
9 | CSc1nn2c(=O)cc(N3CCOCC3)nc2n1Cc1cccc(C(F)(F)F)c1C [GSK2363608] | 0%
10 | O=C(Nc1n[nH]c2nc(-c3nccs3)c(Br)cc12)C1CCCC1 [SB-742609] | 0%
11 | CCn1c(-c2ccccn2)nc2cnccc21 [SB-736398] | 0%
12 | NC(=O)c1nnc2ccccc2c1N | 20%
13 | COc1ccc(Nc2nccc(NCCNC(=O)Nc3ccccc3F)n2)cc1 [GSK1379901] | 0%
14 | Cc1cc(N2Cc3ccccc3C2)nc(Nc2ccc(S(=O)(=O)N3CCOCC3)cc2)n1.Cl [GSK1669917] | 0%
